A selection: hits, their analogues and other compounds. The true share with any hit is near 3.9%.
Platelet DG rel: inhibitors of platelet dense granule secretion, primary screen, cell-based, MLPCN, human platelets. human platelet-rich plasma, SFLLRN dense granule ATP release, luminescence. inhibition, %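 (compounds screened at 7.5 µM in platelet-rich plasma)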. hit rate 0.22% among 300,000. AID 1663, 2009;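 active means mean replicate score, as percent of positive control, at or above 50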
TPT1 inhibitor: Candida albicans TPT1 enzyme inhibitors, primary screen, biochemical, fluorescence polarization | AID 1962, 2009 | recombinant caTPT1, FP RNA substrate dephosphorylation | hit rate 0.81% among 300,000 | inhibition, % at 5 µM | tRNA 2'-phosphotransferase TPT1 (Candida albicans SC5314);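 active means inhibition above the mean of all tested compounds plus 3 SD, set per screening campaign, cut at about 24% in these data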
SKKanGAS inh: S. pyogenes SKKanGAS growth inhibitors in kanamycin, primary screen, streptokinase expression inhibitor project, SKKanGAS strain, BacTiter-Glo luminescence; 6 h; inhibition, % at 7.5 µM; hit rate 1.3% among 300,000; AID 1662, 2009;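 active means mean replicate score, as percent of positive control median, at least 50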;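 further: strain carries kanamycin resistance gene driven by streptokinase promoter and grows in 40 µg/ml kanamycin; loss of luminescence reflects streptokinase promoter inhibition or plain growth inhibition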
WT yeast gro inh: growth inhibition of WT strain, primary screen, mitochondrial fusion inhibitor project, WT and mutant strains, chemical genetic; mitochondrial fusion phenotypic screen; inhibition, % at 10 µM; hit rate 2.1% among 190,000; AID 1362, 2008; in the data active means inhibition above about 58%; tested in S. cerevisiae
Rtt109 Vps75: inhibitors of C. albicans Rtt109/Vps75 HAT, primary screen, biochemical, ThioGlo CoA-SH fluorescence, plate reader | Histone acetyltransferase RTT109 (Candida albicans (strain SC5314 / ATCC MYA-2876)), … | purified Rtt109/Vps75, 4 h | inhibition, % at 34.9 µM | hit rate 0.16% among 330,000;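 active means inhibition of at least 50% in every replicate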
Target sequence (Q5AAJ8 whole entry, looked up): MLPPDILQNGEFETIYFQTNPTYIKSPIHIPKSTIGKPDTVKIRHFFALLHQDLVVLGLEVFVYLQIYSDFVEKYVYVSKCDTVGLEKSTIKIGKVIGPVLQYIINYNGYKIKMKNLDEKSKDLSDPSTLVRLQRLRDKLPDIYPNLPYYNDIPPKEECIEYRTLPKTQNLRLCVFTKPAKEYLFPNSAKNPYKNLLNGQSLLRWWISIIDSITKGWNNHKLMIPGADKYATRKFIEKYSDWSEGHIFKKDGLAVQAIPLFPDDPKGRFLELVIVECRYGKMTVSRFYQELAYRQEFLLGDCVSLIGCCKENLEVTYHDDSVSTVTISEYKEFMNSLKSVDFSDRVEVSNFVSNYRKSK
PHOSPHO1 inh: PubChem AID 1565; recombinant PHOSPHO1, absorbance phosphatase assay; Phosphoethanolamine/phosphocholine phosphatase (Homo sapiens), Q8TCT1; hit rate 1.1% among 290,000; inhibition, % at 13.3 µM; in the data active means inhibition above about 60%
Target sequence (Q8TCT1 whole entry, looked up): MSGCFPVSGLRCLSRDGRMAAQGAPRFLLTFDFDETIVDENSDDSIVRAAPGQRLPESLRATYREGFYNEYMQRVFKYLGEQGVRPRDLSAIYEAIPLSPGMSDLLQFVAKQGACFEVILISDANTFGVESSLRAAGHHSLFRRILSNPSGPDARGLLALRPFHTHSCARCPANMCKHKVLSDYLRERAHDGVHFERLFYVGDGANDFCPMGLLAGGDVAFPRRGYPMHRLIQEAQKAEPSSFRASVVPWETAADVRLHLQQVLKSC
Numbers stand for hits; 0 = inactive; - = no result given; ! = not active in a repeat.

SMILES | Platelet DG rel | TPT1 inhibitor | SKKanGAS inh | WT yeast gro inh | Rtt109 Vps75 | PHOSPHO1 inh
CN1c2cccc3cccc(c23)N(C)C1c1cccs1 | 0 | 0 | 0 | 0 | 0 | 0
CCc1cc2c(COC(=O)c3cccc(NS(C)(=O)=O)c3)cc(=O)oc2cc1O | 0 | 0 | 49.6 | - | 0 | 0
Cc1ccc(S(=O)(=O)N2CCN(c3ncnc4sccc34)CC2)cc1 | 0 | 0 | 0 | - | 0 | 0
Cc1cc(N2C(=O)C=CC2=O)c([N+](=O)[O-])cc1C | 0 | 0 | - | 62 | 116 | 0
CC(=O)N(CCC(Cc1ccccc1)c1ccco1)Cc1ccco1 (stereo not drawn) | 0 | 0 | 0 | - | 53.0 | 0
COc1ccc(NC(=O)C2CC(=O)n3ncnc3N2)cc1 (stereo not drawn) | 0 | 0 | 0 | 0 | 0 | 0
COc1ccc(C(=O)N/C(=C\c2cn(S(=O)(=O)N(C)C)c3ccccc23)C(=O)N2CCN(C)CC2)cc1 | 0 | 0 | 0 | - | 0 | 0
CC(C(=O)NCCCc1ccccc1)n1cccc1C(=O)c1ccccc1 (stereo not drawn) | 0 | 0 | 0 | - | 0 | 70
Cc1ccc(-c2n[nH]c(=S)n2Cc2ccccc2)cc1 | 0 | 0 | 0 | 0 | 0 | 100
Nc1nc(CN2CCC(Cc3ccccc3)CC2)nc(Nc2ccccc2)n1 | 0 | 0 | 49.7 | 0 | 0 | 0
C/C(=N\NC(=O)c1ccc2c(c1)OCCO2)c1ccccc1 | 71.0 | 0 | 0 | - | 0 | 0
Cc1nn(-c2ccccc2)c(C)c1-c1cc(C(=O)N/N=C/c2ccc(O)cc2)[nH]n1 | 0 | 0 | 0 | - | 0 | 0
CC1=NN(c2ccccc2)C(=O)/C1=C\c1c(C)[nH]n(-c2ccccc2)c1=O | 0 | 0 | 0 | 0 | 0 | 0
CCOC(=O)C1(CCCc2ccccc2)CCN(Cc2nccn2CC)CC1 | 0 | 0 | 0 | 59 | - | 0
CN(Cc1ccccc1)C(=O)c1nc[nH]c1C(=O)N(C)Cc1ccccc1 | - | - | - | - | 0 | -
Cc1ccc(-c2cc(C(=O)N3CCN(c4ccccc4O)CC3)c3ccccc3n2)cc1 | 0 | 0 | 53.6 | - | 0 | -
CC12CCC(=O)C=C1CCC1C2CCC2(C)C(c3csc(N)n3)CCC12 (stereo not drawn) | - | - | - | - | 0 | -
CCn1c(C)cc(/C=C2\NC(=O)N(Cc3ccccc3)C2=O)c1C | 0 | 0 | 0 | 0 | 0 | 69.6
COc1ccc(OC)c(C2CC(=O)N3CN(c4ccccc4F)CSC3=C2C#N)c1 (stereo not drawn) | 0 | 0 | 0 | 0 | 0 | 86
O=C(CN(c1cccc(Br)c1)S(=O)(=O)c1ccccc1)N/N=C/c1cc([N+](=O)[O-])ccc1O | 0 | 0 | 119 | - | 0 | -
Cc1ccccc1C(=O)O/N=C(\N)c1ccccc1 | 60 | 0 | 0 | - | 0 | 0
CCCCN(CC)CCCNC(=O)c1ccc2c(c1)N(CC)C(=O)c1ccccc1S2(=O)=O | 0 | 0 | 0 | - | 0 | 0
COc1ccc(Nc2nc(C)c(-c3ccccc3)s2)cc1 | - | 0 | - | 66 | 0 | 0
COc1ccc(-n2cc(CNCc3cccnc3)c(-c3cccc(F)c3)n2)cc1 | 0 | 0 | 0 | 0 | 0 | 0
CCN(CC(=O)Nc1ccc(NC(C)=O)cc1)CC(=O)Nc1cc(C)on1 | - | - | - | - | 0 | -
SMILES | Platelet DG rel | TPT1 inhibitor | SKKanGAS inh | WT yeast gro inh | Rtt109 Vps75 | PHOSPHO1 inh
CCOC(=O)C(C(=O)Cc1ccccc1)c1ccccc1 (stereo not drawn) | - | - | - | - | 0 | -
O=C(O)c1ccc(N2C(=O)/C(=C/C=C/c3ccccc3)SC2=S)cc1 | 0 | 0 | 0 | 0 | - | 0
CCN(Cc1ccccc1)C(c1cccc(C#N)c1)c1nnnn1C(C)(C)C (stereo not drawn) | 0 | 0 | 0 | 0 | 0 | 0
CC(C)c1ccc(NC(=S)NCCc2c[nH]c3ccccc23)cc1 | 0 | 0 | 0 | 67 | 0 | 0
N=C1/C(=C/c2cccn2Cc2ccc(F)cc2)C(=O)N=C2SC=CN12 | 0 | 0 | 0 | 0 | 0 | 0
CC1CC(C)CN(Cc2nc(N)nc(Nc3ccc4ccccc4c3)n2)C1 (stereo not drawn) | 0 | 0 | 51.8 | 0 | 0 | 0
CCN(CC(=O)NCc1cccs1)C(=O)c1ccc(NS(=O)(=O)c2ccc(C(C)=O)cc2)cc1 | 0 | 0 | 0 | - | 0 | -
COc1ccc(C(=O)NCCc2c[nH]c3ccccc23)cc1[N+](=O)[O-] | 0 | 0 | 0 | - | 0 | 0
Cc1ncc(CN2CCC(N3CCC(C(=O)N4CCCC4)CC3)CC2)s1 | 55.1 | 0 | 0 | - | 0 | 0
CC(C)CC(=O)NC(=S)NNC(=O)c1ccc(NC(=O)C2CCCCC2)cc1 | 0 | 0 | 88 | 0 | 0 | 0
O=C(c1ccc(F)cc1)c1cc2ccc(O)cc2oc1=O | 73 | 0 | 65 | - | 0 | 0
Cc1cccc(-n2ncc3c(=O)[nH]c(SCC(=O)NCCC4=CCCCC4)nc32)c1 | - | - | - | - | 0 | -
CCCCCCCCCCCCCCCC[n+]1cccc(C(=O)N(CC)CC)c1 | 0 | 0 | 92 | 0 | 74! | 0
Cc1ccc(OCC(=O)OCC(=O)NC2CC2)cc1C | - | - | - | - | 0 | -
CCn1c(-c2cc(-c3ccccc3)sc2N)n[nH]c1=S | 0 | 0 | 0 | - | 0 | 77
O=C(Nc1ccccc1N1CCOCC1)c1ccc2c(c1)OCCO2 | 0 | 0 | 0 | - | 0 | 0
COc1cc(OC)c2cc(C(=O)N/N=C/c3ccccc3O)[nH]c2c1 | 0 | 0 | 103.3 | - | 0 | 0
Cc1nn(-c2ccc(F)cc2)c2nc(N)c(C#N)c(-c3ccc(O)c(O)c3)c12 | 0 | - | 0 | - | 0 | 0
CCCCCn1c2c(c(=N)c3ccccc31)CCC2 | 69.9 | 0 | 0 | - | 0 | 0
CN(Cc1ccccc1)C(=O)COC(=O)C1CCN(S(=O)(=O)c2ccc(Cl)c(C(F)(F)F)c2)CC1 | 0 | 0 | 0 | - | 0 | -
O=C(CCSCc1ccccc1Cl)N1CCN(c2cccc(Cl)c2)CC1 | 0 | 0 | 0 | 61 | 0 | 0
Cc1ccc(C2NC(c3ccc(C)cc3)C(C)C(=NO)C2C)cc1 (stereo not drawn) | 0 | 0 | 0 | 83 | 0 | 0
Cc1cc(C(=O)Nc2cc(Br)ccc2O)on1 | 0 | 0 | 0 | - | 0 | 0
Clc1ncnc2scc(-c3ccccc3)c12 | 0 | 0 | 0 | 0 | - | 0
COc1cccc(C(=O)NC(C)CCc2ccccc2)c1 (stereo not drawn) | 0 | 0 | 0 | - | 0 | 0
O=C(Nc1ccccc1N1CCOCC1)c1cccc(F)c1 | 0 | 0 | 0 | 76.0 | 0 | 0
